Compounds without any hit were thinned out: in the full panel of roughly 83,000, 20% have a hit.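 Plates (96-well) were seeded with cells, treated with compound at one concentration, and incubated for 48 hours before percent growth was determined.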 Unmarked numbers belong to inactive results. Active and inactive are the calls of the source. Rule for the calls: active = growth percent below 10; inactive = the rest.
Assays:
Experiment in all cases: NCI-60 one-dose screen, 48 h (100 = growth as untreated, 0 = no growth, -100 = all killed)
Details in all cases: 10 µM
HCT-15 colon = system: HCT-15 colon
HT29 colon = system: HT29 colon
SNB-75 CNS = system: SNB-75 CNS
SNB-19 CNS = system: SNB-19 CNS
U251 CNS = system: U251 CNS
PC-3 prostate = system: PC-3 prostate
SK-MEL-5 melanoma = system: SK-MEL-5 melanoma
UACC-62 melanoma = system: UACC-62 melanoma
LOX IMVI melanoma = system: LOX IMVI melanoma
SK-MEL-28 melanoma = system: SK-MEL-28 melanoma

Compound: CCCn1c(O)c(N=Nc2nc(-c3cc4ccccc4oc3=O)cs2)c2cc(Br)ccc21
- growth (HCT-15 colon): 90.4%
- growth (HT29 colon): 110%
- growth (SNB-75 CNS): 94.7%
- growth (SNB-19 CNS): 90.3%
- growth (U251 CNS): 86%
- growth (PC-3 prostate): 96.3%
- growth (SK-MEL-5 melanoma): 95.5%
- growth (UACC-62 melanoma): 94.4%
- growth (LOX IMVI melanoma): 83.6%
- growth (SK-MEL-28 melanoma): 101%

Compound: O=C(c1ccc(Cl)cc1)C1[C@H](c2ccc(Br)cc2)[C@@H](c2ccccc2)NC12C(=O)Nc1ccc(Br)cc12 (stereo not given in full)
- growth (HCT-15 colon): -91.6% (active)
- growth (HT29 colon): -54.5% (active)
- growth (SNB-75 CNS): 0.834% (active)
- growth (SNB-19 CNS): -51% (active)
- growth (U251 CNS): -79.9% (active)
- growth (PC-3 prostate): -23.5% (active)
- growth (SK-MEL-5 melanoma): -60.3% (active)
- growth (UACC-62 melanoma): -83.9% (active)
- growth (LOX IMVI melanoma): -100% (active)
- growth (SK-MEL-28 melanoma): -93.8% (active)

Compound: COc1cc(/C=N/NC(=O)c2ccc3nc(-c4ccc(Cl)cc4)[nH]c3c2)cc(OC)c1OC
- growth (HCT-15 colon): 55.7%
- growth (HT29 colon): -50.2% (active)
- growth (SNB-75 CNS): -47.5% (active)
- growth (SNB-19 CNS): -94.1% (active)
- growth (U251 CNS): -86.6% (active)
- growth (PC-3 prostate): -41.6% (active)
- growth (SK-MEL-5 melanoma): -82.6% (active)
- growth (UACC-62 melanoma): -76.7% (active)
- growth (LOX IMVI melanoma): -81.1% (active)
- growth (SK-MEL-28 melanoma): -87.9% (active)

Compound: CCN1CCN(c2ccc(NC(=O)Nc3ccc(-c4cc(C(=O)NC)c5ncccc5n4)cc3)cc2C(F)(F)F)CC1
- growth (HCT-15 colon): -100% (active)
- growth (HT29 colon): -100% (active)
- growth (SNB-75 CNS): -95% (active)
- growth (SNB-19 CNS): -100% (active)
- growth (U251 CNS): -96.3% (active)
- growth (PC-3 prostate): -77.9% (active)
- growth (SK-MEL-5 melanoma): -100% (active)
- growth (UACC-62 melanoma): -99% (active)
- growth (LOX IMVI melanoma): -100% (active)
- growth (SK-MEL-28 melanoma): -100% (active)

Compound: CN(CCO)c1oc(-c2ccccc2)nc1[P+](c1ccccc1)(c1ccccc1)c1ccccc1
- growth (HCT-15 colon): 51.4%
- growth (HT29 colon): 7.78% (active)
- growth (SNB-75 CNS): -2.5% (active)
- growth (SNB-19 CNS): 9.54% (active)
- growth (U251 CNS): 15.3%
- growth (PC-3 prostate): 10.8%
- growth (SK-MEL-5 melanoma): -93.3% (active)
- growth (UACC-62 melanoma): -30.2% (active)
- growth (LOX IMVI melanoma): -67.2% (active)
- growth (SK-MEL-28 melanoma): 12%

Compound: O=C1NC(=NC2CCCCCC2)N/C1=C\c1ccc2ncoc2c1
- growth (HCT-15 colon): 13%
- growth (HT29 colon): 56.1%
- growth (SNB-75 CNS): 14.7%
- growth (SNB-19 CNS): 29.7%
- growth (U251 CNS): 32.7%
- growth (PC-3 prostate): 53.8%
- growth (SK-MEL-5 melanoma): 21.1%
- growth (UACC-62 melanoma): 19.3%
- growth (LOX IMVI melanoma): 22.2%
- growth (SK-MEL-28 melanoma): 27.5%

Compound: Cc1ccc(CSc2nc(-c3ccc(F)cc3)c(C#N)c(=O)[nH]2)cc1
- growth (HCT-15 colon): 84.2%
- growth (HT29 colon): 89.3%
- growth (SNB-75 CNS): 115%
- growth (SNB-19 CNS): 109%
- growth (U251 CNS): 96.6%
- growth (PC-3 prostate): 95.5%
- growth (SK-MEL-5 melanoma): 94.5%
- growth (UACC-62 melanoma): 93.8%
- growth (LOX IMVI melanoma): 95.6%
- growth (SK-MEL-28 melanoma): 111%

Compound: CN(C)c1cccc2c(S(=O)(=O)Nc3cccc(-c4csc(NC(=O)CCCCCN5CCN(c6cc7c(cc6F)C(=O)N(C6CCC(=O)NC6=O)C7=O)CC5)n4)c3)cccc12 (stereo not given)
- growth (HCT-15 colon): 77.9%
- growth (HT29 colon): 92.3%
- growth (SNB-75 CNS): 60.5%
- growth (SNB-19 CNS): 92.8%
- growth (U251 CNS): 94.4%
- growth (PC-3 prostate): 78.5%
- growth (SK-MEL-5 melanoma): 60.2%
- growth (UACC-62 melanoma): 83.1%
- growth (LOX IMVI melanoma): 91.8%
- growth (SK-MEL-28 melanoma): 104%

Compound: O=c1[nH][nH]c(Nc2ccccc2)c1N=Nc1ccc(F)cc1
- growth (HCT-15 colon): 70.1%
- growth (HT29 colon): 107%
- growth (SNB-75 CNS): 59.4%
- growth (SNB-19 CNS): 95.3%
- growth (U251 CNS): 99.9%
- growth (PC-3 prostate): 95.5%
- growth (SK-MEL-5 melanoma): 96.6%
- growth (UACC-62 melanoma): 92.1%
- growth (LOX IMVI melanoma): 102%
- growth (SK-MEL-28 melanoma): 108%

Compound: O=C(c1ccccc1)n1ccc(-c2cc3cc(Br)ccc3oc2=O)n1
- growth (HCT-15 colon): 22.8%
- growth (HT29 colon): 63.5%
- growth (SNB-75 CNS): 66.1%
- growth (SNB-19 CNS): 34.5%
- growth (U251 CNS): 27.8%
- growth (PC-3 prostate): 28.2%
- growth (SK-MEL-5 melanoma): 10.6%
- growth (UACC-62 melanoma): -21.1% (active)
- growth (LOX IMVI melanoma): 2.5% (active)
- growth (SK-MEL-28 melanoma): 24.4%

Compound: O=c1c2ccccc2nc(COc2ccccc2)n1/N=C/c1ccc(N2CCCC2)cc1
- growth (HCT-15 colon): 82.8%
- growth (HT29 colon): 79.9%
- growth (SNB-75 CNS): 108%
- growth (SNB-19 CNS): 89.5%
- growth (U251 CNS): 105%
- growth (PC-3 prostate): 80.3%
- growth (SK-MEL-5 melanoma): 62.4%
- growth (UACC-62 melanoma): 61.6%
- growth (LOX IMVI melanoma): 86.6%
- growth (SK-MEL-28 melanoma): 100%

Compound: Cn1c(O)c(N=Nc2nc(-c3cc4ccccc4oc3=O)cs2)c2cc(Br)ccc21
- growth (HCT-15 colon): 88.5%
- growth (HT29 colon): 118%
- growth (SNB-75 CNS): 54.7%
- growth (SNB-19 CNS): 12.5%
- growth (U251 CNS): 21.3%
- growth (PC-3 prostate): 102%
- growth (SK-MEL-5 melanoma): 96%
- growth (UACC-62 melanoma): 65%
- growth (LOX IMVI melanoma): 56.7%
- growth (SK-MEL-28 melanoma): 99.8%

Compound: O=C1CCC(N2Cc3c(NCc4ccc(-c5ccccc5)cc4)cccc3C2=O)C(=O)N1 (stereo not given)
- growth (HCT-15 colon): 36.4%
- growth (HT29 colon): 109%
- growth (SNB-75 CNS): 85.9%
- growth (SNB-19 CNS): 56.2%
- growth (U251 CNS): 49.6%
- growth (PC-3 prostate): 50.4%
- growth (SK-MEL-5 melanoma): 67.3%
- growth (UACC-62 melanoma): 75.5%
- growth (LOX IMVI melanoma): 80.5%
- growth (SK-MEL-28 melanoma): 91.4%

Compound: CN1CCN(Cc2ccc(NC(=O)c3cncc(C#Cc4cnc5ccc(N[C@@H]6CCOC6)nn45)c3)cc2C(F)(F)F)CC1
- growth (HCT-15 colon): -85.6% (active)
- growth (HT29 colon): -44.4% (active)
- growth (SNB-75 CNS): -96.1% (active)
- growth (SNB-19 CNS): -100% (active)
- growth (U251 CNS): -82.3% (active)
- growth (PC-3 prostate): -46.9% (active)
- growth (SK-MEL-5 melanoma): -100% (active)
- growth (UACC-62 melanoma): -90% (active)
- growth (LOX IMVI melanoma): -100% (active)
- growth (SK-MEL-28 melanoma): -95.3% (active)

Compound: CC(=O)Nc1ccc(-c2cn(-c3cccc(C(=O)Nc4cccc(OC(F)(F)F)c4)c3)nn2)cn1
- growth (HCT-15 colon): 87.3%
- growth (HT29 colon): 96.9%
- growth (SNB-75 CNS): 118%
- growth (SNB-19 CNS): 113%
- growth (U251 CNS): 73.6%
- growth (PC-3 prostate): 85.3%
- growth (SK-MEL-5 melanoma): 97%
- growth (UACC-62 melanoma): 73.5%
- growth (LOX IMVI melanoma): 88.6%
- growth (SK-MEL-28 melanoma): 92.8%

Compound: Nc1nc(-c2ccccc2)cc(-c2cc3ccccc3nc2Cl)n1
- growth (HCT-15 colon): 55.9%
- growth (HT29 colon): 102%
- growth (SNB-75 CNS): 71.4%
- growth (SNB-19 CNS): 73.4%
- growth (U251 CNS): 63.4%
- growth (PC-3 prostate): 76.9%
- growth (SK-MEL-5 melanoma): 92.9%
- growth (UACC-62 melanoma): 83.3%
- growth (LOX IMVI melanoma): 45%
- growth (SK-MEL-28 melanoma): 103%

Compound: Cc1ccc(CSc2nc(Cl)c(C#N)c(-c3ccc(F)cc3)n2)cc1
- growth (HCT-15 colon): 54.4%
- growth (HT29 colon): 38.4%
- growth (SNB-75 CNS): 126%
- growth (SNB-19 CNS): 89.3%
- growth (U251 CNS): 68.8%
- growth (PC-3 prostate): 42.6%
- growth (SK-MEL-5 melanoma): 77.6%
- growth (UACC-62 melanoma): 77.2%
- growth (LOX IMVI melanoma): 85.8%
- growth (SK-MEL-28 melanoma): 93.9%

Compound: CC1(c2ccccc2)NC(=O)N(CC(=O)Nc2ccc(C(=O)/C=C/c3ccccc3)cc2)C1=O (stereo not given)
- growth (HCT-15 colon): 2.92% (active)
- growth (HT29 colon): -23% (active)
- growth (SNB-75 CNS): 72.1%
- growth (SNB-19 CNS): 66.1%
- growth (U251 CNS): -15.2% (active)
- growth (PC-3 prostate): 31.6%
- growth (SK-MEL-5 melanoma): 20.4%
- growth (UACC-62 melanoma): 36.5%
- growth (LOX IMVI melanoma): -72% (active)
- growth (SK-MEL-28 melanoma): 62.3%

Compound: O=C1Nc2cc(-c3ccc(NC(=O)c4cccs4)cc3)ccc2/C1=C/c1ccc[nH]1
- growth (HCT-15 colon): 47.6%
- growth (HT29 colon): 71.1%
- growth (SNB-75 CNS): 138%
- growth (SNB-19 CNS): 87.1%
- growth (U251 CNS): 65.9%
- growth (PC-3 prostate): 65.6%
- growth (SK-MEL-5 melanoma): 63.6%
- growth (UACC-62 melanoma): 80.8%
- growth (LOX IMVI melanoma): 55.7%
- growth (SK-MEL-28 melanoma): 101%

Compound: O=C(c1ccc(O)cc1)C1[C@H](c2ccccc2Br)[C@@H](c2ccccc2)NC12C(=O)Nc1ccc(Br)cc12 (stereo not given in full)
- growth (HCT-15 colon): 36.8%
- growth (HT29 colon): 26.8%
- growth (SNB-75 CNS): 31.5%
- growth (SNB-19 CNS): 53.4%
- growth (U251 CNS): 26.5%
- growth (PC-3 prostate): 23.3%
- growth (SK-MEL-5 melanoma): 56.9%
- growth (UACC-62 melanoma): 42.3%
- growth (LOX IMVI melanoma): 15.8%
- growth (SK-MEL-28 melanoma): 77.7%

Compound: CCCn1c(=O)c2[nH]c(-c3ccc(OCc4nc5ccc(C)cc5[nH]4)cc3)nc2n(CCC)c1=O
- growth (HCT-15 colon): 23.5%
- growth (HT29 colon): 38.7%
- growth (SNB-75 CNS): -38.1% (active)
- growth (SNB-19 CNS): 34%
- growth (U251 CNS): 6.38% (active)
- growth (PC-3 prostate): 39.2%
- growth (SK-MEL-5 melanoma): 12.8%
- growth (UACC-62 melanoma): 2.25% (active)
- growth (LOX IMVI melanoma): -20.3% (active)
- growth (SK-MEL-28 melanoma): 39.9%
